The supplement of paper PMC11732987, “Enantioselective OTUD7B fragment discovery through chemoproteomics screening and high-throughput optimisation” (Communications Chemistry, 2025)

Assays:
Assay in all cases: log2 ratio of Biotin-Ahx-Ub-VS probe labelling (fragment/DMSO); higher = less target engagement (more negative = stronger competition), active = hit call of the paper (q ≤ 0.05, log2 ratio ≤ -1)
Conditions in all cases: compound concentration: 200 uM; treatment time: 3 h
USP42 = molecular target: T1, USP42 (UniProt Q9H9J4)
T1 sequence (whole entry): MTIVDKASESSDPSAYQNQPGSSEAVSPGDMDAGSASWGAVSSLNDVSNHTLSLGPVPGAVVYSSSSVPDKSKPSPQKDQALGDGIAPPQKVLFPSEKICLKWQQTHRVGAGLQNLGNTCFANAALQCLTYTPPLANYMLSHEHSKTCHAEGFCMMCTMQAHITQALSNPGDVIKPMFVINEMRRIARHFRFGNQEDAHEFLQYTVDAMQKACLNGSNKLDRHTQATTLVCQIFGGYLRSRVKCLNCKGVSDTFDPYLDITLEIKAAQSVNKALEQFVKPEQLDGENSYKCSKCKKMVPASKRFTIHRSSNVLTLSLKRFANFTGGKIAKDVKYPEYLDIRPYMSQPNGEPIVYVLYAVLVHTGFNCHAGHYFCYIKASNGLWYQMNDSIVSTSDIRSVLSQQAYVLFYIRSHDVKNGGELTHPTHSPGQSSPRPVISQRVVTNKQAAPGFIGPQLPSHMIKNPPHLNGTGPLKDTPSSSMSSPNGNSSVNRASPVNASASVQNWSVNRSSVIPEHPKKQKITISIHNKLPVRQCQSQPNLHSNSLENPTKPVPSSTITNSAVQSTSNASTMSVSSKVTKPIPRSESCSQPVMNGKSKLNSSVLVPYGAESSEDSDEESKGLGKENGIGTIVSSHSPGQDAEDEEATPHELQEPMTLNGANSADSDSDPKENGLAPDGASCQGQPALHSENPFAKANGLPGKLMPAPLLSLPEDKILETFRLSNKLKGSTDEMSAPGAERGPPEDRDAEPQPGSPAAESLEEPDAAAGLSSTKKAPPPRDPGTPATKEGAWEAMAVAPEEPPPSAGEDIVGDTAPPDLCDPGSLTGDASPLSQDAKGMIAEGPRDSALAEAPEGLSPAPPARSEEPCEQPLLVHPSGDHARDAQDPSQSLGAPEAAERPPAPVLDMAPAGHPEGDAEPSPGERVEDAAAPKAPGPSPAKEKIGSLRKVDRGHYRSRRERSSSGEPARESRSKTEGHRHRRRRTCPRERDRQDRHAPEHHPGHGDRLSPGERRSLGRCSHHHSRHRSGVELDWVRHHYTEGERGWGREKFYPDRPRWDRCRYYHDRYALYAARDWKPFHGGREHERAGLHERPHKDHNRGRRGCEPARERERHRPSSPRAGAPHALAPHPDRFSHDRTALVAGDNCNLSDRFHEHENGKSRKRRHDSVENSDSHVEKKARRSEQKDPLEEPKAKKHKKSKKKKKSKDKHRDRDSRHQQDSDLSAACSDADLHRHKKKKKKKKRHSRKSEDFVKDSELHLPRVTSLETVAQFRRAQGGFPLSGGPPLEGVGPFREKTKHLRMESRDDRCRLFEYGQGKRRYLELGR
Outline: (§1)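 Labelled DUBs from HEK293T lysate were NeutrAvidin-enriched, digested with LysC and trypsin, and run by diaPASEF LC-MS/MS. Before that, each 495 µg sample in Tris/CHAPS/IGEPAL buffer with protease inhibitors was treated in triplicate with fragment at 200 µM or vehicle for 3 h, then with Biotin-Ahx-Ub-VS at 0.5 µM final for 1 h. Values are average log2 ratios of fragment over vehicle by unpaired t-test, based on global-median-normalised Spectronaut label-free quantities from proteins with ≥2 unique peptides.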

USP46 = USP46 (UniProt P62068)
Sequence of USP46 (P62068 whole entry): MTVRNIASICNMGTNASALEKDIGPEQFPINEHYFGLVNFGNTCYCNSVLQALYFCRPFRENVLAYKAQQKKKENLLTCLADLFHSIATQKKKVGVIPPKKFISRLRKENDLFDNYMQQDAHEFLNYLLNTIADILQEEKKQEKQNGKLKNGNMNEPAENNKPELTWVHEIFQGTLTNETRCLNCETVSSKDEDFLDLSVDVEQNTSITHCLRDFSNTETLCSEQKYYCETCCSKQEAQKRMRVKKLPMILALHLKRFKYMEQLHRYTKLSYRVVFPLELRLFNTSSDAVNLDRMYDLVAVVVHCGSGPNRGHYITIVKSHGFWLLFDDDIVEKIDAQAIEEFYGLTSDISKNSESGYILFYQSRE
Outline: as §1

USP47 = molecular target: T2, USP47 (UniProt Q96K76)
T2 sequence (whole entry): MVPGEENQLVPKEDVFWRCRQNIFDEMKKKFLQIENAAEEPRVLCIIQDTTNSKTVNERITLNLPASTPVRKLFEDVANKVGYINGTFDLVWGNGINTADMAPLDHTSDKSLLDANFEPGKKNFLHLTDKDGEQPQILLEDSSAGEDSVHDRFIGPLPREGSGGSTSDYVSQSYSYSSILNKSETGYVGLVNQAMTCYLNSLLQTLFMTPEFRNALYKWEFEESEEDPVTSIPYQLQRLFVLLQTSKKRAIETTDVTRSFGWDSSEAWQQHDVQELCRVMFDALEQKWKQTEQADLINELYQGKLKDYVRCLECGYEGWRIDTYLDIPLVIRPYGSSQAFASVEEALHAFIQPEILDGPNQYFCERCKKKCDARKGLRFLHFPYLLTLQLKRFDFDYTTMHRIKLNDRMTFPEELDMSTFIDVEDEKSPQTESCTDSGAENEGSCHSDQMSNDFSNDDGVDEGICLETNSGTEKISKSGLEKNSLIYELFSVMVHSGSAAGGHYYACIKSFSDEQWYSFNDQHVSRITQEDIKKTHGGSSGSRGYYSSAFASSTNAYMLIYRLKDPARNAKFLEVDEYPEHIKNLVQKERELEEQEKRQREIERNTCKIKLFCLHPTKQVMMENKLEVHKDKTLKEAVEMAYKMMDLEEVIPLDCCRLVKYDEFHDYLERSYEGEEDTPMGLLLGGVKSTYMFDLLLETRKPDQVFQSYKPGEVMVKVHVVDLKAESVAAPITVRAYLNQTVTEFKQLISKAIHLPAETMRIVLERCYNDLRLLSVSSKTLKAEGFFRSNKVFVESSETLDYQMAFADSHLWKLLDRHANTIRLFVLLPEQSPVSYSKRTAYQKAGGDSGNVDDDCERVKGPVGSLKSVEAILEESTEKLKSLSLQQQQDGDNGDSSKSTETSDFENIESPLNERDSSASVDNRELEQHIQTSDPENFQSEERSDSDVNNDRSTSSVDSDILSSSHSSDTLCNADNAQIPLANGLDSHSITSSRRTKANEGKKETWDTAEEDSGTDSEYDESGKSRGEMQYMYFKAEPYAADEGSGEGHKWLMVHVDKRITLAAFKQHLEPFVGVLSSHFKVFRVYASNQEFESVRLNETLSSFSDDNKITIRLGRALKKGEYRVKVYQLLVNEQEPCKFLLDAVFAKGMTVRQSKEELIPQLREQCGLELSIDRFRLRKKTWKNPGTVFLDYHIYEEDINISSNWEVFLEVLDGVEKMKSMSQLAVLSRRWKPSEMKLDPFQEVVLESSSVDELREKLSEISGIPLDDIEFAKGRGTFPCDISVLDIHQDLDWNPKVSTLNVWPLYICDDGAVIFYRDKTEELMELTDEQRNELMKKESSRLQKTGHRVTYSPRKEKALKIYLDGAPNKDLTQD
Outline: as §1

USP48 = molecular target: T3, USP48 (UniProt Q86UV5)
T3 sequence (whole entry): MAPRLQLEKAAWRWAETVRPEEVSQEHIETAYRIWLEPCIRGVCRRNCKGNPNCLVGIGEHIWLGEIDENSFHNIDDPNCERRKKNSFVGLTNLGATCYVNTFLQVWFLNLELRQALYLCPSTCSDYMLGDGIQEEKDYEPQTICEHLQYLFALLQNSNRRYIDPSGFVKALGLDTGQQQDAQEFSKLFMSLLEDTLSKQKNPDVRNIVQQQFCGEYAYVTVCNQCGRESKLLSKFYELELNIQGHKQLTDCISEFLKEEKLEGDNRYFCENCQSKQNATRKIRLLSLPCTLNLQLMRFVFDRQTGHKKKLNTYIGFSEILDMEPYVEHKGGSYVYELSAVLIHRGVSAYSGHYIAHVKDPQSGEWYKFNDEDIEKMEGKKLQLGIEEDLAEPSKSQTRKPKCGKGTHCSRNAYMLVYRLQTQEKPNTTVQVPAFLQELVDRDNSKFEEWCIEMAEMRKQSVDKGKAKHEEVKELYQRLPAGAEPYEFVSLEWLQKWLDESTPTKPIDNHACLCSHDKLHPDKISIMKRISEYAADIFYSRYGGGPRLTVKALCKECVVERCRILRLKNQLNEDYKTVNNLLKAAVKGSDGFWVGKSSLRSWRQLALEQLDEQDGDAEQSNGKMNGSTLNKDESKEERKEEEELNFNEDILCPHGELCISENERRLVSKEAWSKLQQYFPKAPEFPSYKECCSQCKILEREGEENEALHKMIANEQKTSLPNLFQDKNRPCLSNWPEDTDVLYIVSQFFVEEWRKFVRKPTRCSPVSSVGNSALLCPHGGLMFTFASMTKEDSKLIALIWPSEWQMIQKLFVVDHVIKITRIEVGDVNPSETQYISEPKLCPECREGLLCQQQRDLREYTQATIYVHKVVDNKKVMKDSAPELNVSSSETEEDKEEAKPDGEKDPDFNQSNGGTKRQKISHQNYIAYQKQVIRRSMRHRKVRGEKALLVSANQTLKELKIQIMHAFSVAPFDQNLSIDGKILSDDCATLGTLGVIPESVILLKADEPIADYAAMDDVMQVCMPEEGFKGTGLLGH
Outline: as §1

USP5 = molecular target: T4, USP5 (UniProt P45974)
T4 sequence (whole entry): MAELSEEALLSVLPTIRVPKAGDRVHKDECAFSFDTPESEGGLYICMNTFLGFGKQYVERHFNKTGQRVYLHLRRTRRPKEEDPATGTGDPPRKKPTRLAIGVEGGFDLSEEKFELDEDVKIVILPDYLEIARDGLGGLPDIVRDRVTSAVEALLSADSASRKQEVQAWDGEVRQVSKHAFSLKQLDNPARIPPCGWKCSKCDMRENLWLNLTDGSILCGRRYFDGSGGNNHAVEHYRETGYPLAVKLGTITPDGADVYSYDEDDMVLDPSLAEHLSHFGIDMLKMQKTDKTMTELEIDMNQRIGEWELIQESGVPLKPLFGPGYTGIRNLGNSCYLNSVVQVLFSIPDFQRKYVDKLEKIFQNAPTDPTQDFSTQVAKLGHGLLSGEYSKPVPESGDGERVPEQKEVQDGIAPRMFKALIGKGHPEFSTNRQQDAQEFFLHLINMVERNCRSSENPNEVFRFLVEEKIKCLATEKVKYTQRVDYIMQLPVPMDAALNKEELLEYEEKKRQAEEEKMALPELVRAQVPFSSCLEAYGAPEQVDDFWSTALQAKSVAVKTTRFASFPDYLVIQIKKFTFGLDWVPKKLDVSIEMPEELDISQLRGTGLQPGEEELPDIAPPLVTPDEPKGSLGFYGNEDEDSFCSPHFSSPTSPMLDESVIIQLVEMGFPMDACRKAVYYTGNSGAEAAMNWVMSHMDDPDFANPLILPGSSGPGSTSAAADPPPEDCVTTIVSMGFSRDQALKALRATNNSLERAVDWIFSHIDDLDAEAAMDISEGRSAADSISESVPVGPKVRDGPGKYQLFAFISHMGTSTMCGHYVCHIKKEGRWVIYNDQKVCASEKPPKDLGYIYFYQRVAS
Outline: as §1

USP54 = USP54 (UniProt Q70EL1)
Outline: as §1

USP7 = USP7 (UniProt Q93009)
Sequence of USP7 (Q93009 whole entry, looked up): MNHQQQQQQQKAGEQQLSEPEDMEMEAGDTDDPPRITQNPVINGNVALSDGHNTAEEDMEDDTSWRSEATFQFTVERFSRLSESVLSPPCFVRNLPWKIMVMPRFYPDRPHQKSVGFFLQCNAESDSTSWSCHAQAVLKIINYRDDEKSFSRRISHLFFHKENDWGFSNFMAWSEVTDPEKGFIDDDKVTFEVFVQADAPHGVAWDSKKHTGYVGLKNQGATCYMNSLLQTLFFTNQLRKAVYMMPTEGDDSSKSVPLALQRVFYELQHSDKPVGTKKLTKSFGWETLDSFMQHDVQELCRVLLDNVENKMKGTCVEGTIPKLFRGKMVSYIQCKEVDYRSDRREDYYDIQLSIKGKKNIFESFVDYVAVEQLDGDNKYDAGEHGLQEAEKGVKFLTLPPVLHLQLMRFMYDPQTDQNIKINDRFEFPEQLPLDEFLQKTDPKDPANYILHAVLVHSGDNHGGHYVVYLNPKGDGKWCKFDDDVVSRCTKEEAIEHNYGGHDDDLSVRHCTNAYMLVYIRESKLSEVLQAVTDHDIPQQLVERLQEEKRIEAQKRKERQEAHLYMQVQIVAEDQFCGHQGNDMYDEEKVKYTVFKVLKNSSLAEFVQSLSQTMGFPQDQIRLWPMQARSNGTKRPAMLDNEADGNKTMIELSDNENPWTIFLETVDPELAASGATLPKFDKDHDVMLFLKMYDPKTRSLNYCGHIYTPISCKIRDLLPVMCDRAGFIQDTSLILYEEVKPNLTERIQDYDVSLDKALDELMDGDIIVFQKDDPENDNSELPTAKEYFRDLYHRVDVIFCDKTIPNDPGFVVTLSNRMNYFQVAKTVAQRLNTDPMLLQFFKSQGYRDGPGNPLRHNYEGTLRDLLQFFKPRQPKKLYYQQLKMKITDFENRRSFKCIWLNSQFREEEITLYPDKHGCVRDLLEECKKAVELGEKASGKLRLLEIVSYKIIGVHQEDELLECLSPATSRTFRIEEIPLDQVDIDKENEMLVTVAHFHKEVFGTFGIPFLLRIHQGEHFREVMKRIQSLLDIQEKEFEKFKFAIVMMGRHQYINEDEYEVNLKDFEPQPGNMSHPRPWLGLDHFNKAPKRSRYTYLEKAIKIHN
Outline: as §1

USP8 = molecular target: T5, USP8 (UniProt P40818)
T5 sequence (whole entry): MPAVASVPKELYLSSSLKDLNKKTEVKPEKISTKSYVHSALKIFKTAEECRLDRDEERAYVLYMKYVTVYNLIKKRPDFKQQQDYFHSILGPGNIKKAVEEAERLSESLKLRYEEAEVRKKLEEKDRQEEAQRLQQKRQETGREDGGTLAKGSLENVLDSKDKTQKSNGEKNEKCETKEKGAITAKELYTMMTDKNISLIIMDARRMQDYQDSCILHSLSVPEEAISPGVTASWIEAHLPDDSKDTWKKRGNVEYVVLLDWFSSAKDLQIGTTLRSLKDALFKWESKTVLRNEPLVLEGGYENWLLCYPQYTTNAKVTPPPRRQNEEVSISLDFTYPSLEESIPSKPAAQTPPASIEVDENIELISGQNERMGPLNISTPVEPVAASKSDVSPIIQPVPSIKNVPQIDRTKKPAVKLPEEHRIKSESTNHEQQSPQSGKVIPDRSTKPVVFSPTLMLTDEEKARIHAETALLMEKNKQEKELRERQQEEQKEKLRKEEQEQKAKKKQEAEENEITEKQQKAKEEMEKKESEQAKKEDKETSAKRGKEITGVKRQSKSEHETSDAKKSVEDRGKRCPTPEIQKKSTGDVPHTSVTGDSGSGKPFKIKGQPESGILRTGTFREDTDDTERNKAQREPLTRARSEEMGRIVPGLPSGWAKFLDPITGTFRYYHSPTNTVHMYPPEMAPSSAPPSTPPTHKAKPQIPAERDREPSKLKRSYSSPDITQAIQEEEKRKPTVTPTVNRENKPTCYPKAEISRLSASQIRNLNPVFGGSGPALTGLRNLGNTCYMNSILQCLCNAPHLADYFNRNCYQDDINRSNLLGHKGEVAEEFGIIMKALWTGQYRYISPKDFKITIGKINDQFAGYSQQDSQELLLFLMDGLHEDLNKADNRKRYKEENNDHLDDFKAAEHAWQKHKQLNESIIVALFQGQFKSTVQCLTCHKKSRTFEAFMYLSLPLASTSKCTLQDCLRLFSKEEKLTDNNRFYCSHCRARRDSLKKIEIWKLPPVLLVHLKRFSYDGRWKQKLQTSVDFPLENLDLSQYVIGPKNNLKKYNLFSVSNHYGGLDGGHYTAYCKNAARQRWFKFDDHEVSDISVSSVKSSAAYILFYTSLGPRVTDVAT
Outline: as §1

USP9X = USP9X (UniProt Q93008)
Sequence of USP9X (Q93008 whole entry): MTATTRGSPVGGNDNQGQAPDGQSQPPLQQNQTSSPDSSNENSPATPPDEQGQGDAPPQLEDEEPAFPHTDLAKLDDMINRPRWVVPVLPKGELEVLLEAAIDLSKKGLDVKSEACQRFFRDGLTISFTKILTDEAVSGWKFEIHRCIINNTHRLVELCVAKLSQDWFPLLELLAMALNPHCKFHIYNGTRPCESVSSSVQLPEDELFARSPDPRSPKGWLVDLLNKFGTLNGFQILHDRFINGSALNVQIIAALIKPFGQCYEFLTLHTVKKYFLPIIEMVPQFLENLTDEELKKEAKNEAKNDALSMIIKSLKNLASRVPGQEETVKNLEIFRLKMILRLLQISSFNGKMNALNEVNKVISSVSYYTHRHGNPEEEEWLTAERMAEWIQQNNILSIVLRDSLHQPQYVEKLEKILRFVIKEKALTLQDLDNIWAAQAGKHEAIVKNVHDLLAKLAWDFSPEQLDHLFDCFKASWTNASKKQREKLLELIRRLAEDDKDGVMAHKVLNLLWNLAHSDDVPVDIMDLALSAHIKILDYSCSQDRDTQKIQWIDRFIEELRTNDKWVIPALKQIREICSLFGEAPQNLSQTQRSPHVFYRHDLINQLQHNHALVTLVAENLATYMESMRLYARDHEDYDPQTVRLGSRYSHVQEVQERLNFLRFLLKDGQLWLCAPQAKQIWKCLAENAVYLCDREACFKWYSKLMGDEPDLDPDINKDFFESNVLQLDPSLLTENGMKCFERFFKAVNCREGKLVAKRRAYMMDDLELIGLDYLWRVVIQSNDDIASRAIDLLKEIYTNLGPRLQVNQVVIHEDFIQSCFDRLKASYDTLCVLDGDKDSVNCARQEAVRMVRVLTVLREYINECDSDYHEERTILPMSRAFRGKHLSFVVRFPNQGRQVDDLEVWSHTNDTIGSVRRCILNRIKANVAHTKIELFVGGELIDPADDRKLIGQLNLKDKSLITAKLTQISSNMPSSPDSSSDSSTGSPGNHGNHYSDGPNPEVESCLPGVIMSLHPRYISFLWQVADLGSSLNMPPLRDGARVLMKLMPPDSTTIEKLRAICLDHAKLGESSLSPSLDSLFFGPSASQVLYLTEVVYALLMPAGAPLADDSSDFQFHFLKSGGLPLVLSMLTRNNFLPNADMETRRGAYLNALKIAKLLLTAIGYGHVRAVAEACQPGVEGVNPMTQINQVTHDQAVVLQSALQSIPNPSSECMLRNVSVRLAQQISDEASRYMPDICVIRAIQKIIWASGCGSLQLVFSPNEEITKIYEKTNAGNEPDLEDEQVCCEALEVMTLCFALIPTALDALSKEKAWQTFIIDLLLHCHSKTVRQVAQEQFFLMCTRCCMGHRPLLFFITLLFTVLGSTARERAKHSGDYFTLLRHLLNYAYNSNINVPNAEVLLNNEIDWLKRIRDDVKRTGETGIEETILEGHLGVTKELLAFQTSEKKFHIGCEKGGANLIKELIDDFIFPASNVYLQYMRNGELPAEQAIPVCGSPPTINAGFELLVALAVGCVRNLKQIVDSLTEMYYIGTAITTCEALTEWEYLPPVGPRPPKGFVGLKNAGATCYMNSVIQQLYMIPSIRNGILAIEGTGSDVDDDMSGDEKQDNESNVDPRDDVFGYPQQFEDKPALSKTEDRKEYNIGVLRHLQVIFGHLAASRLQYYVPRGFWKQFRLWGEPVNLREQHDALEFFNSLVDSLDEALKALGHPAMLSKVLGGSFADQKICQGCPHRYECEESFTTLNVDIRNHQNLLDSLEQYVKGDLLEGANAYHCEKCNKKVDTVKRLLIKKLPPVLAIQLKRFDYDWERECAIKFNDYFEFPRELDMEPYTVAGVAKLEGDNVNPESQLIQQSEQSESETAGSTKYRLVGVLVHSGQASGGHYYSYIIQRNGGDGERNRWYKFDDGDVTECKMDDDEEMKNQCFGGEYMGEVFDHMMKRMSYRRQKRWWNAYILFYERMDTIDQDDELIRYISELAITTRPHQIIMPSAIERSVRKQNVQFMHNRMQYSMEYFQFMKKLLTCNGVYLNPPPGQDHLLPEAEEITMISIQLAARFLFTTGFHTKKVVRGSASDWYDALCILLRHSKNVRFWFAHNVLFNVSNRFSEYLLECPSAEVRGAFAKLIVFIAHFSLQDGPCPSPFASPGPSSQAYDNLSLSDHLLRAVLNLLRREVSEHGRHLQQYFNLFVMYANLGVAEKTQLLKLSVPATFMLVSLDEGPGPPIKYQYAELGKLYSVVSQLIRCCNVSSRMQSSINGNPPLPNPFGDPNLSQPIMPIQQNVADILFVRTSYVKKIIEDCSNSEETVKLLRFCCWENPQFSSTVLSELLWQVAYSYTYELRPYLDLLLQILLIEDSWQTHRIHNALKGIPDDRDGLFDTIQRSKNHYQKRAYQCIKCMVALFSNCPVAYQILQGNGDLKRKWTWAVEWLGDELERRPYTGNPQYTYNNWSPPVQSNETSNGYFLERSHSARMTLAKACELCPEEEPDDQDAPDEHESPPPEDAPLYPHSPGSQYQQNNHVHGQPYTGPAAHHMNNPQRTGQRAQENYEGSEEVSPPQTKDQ
Outline: as §1

UniProt O00487 = molecular target: UniProt O00487
Sequence of UniProt O00487 (O00487 whole entry): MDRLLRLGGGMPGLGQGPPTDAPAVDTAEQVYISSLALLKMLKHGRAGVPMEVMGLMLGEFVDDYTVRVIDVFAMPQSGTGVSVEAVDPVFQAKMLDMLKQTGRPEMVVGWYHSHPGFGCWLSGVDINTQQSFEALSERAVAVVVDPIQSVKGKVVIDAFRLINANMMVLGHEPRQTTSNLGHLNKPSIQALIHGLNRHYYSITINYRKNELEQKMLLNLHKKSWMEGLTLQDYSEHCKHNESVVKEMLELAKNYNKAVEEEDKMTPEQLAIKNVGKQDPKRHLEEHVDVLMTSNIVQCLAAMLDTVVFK
Outline: as §1

Measured: log2 ratio of Biotin-Ahx-Ub-VS probe labelling

COc1ccc(CN(C)C(=O)CCl)cc1
inactive: USP42 0.294 | USP46 -0.0887 | USP47 -0.0389 | USP48 -0.604 | USP5 0.404 | USP54 0.256 | USP7 -0.907 | USP8 -0.448 | USP9X -0.178 | UniProt O00487 -0.0169

Cc1ccc(CC(CO)CNC(=O)CCl)cc1 (stereo not given)
inactive: USP42 -0.0167 | USP46 -0.000866 | USP47 -0.102 | USP48 -0.405 | USP5 -0.182 | USP54 0.455 | USP7 -0.381 | USP8 -0.322 | USP9X -0.363 | UniProt O00487 -0.242
